The full list was thinned out, with hits kept by preference.
IDE exosite FP: displaces the probe from the exo-site of human IDE. actives 6.3% (n = 17,000). z-score at 20 µM. P14735. purified IDE, FL-6b probe fluorescence polarization; active compounds read low;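 active = z-score of -3 or lower, meaning strong loss of probe binding signal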;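 also: His-tagged human IDE residues 42-1019 made in E. coli with 30 nM FL-6b probe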
Target sequence (P14735 42-1019 limits assumed): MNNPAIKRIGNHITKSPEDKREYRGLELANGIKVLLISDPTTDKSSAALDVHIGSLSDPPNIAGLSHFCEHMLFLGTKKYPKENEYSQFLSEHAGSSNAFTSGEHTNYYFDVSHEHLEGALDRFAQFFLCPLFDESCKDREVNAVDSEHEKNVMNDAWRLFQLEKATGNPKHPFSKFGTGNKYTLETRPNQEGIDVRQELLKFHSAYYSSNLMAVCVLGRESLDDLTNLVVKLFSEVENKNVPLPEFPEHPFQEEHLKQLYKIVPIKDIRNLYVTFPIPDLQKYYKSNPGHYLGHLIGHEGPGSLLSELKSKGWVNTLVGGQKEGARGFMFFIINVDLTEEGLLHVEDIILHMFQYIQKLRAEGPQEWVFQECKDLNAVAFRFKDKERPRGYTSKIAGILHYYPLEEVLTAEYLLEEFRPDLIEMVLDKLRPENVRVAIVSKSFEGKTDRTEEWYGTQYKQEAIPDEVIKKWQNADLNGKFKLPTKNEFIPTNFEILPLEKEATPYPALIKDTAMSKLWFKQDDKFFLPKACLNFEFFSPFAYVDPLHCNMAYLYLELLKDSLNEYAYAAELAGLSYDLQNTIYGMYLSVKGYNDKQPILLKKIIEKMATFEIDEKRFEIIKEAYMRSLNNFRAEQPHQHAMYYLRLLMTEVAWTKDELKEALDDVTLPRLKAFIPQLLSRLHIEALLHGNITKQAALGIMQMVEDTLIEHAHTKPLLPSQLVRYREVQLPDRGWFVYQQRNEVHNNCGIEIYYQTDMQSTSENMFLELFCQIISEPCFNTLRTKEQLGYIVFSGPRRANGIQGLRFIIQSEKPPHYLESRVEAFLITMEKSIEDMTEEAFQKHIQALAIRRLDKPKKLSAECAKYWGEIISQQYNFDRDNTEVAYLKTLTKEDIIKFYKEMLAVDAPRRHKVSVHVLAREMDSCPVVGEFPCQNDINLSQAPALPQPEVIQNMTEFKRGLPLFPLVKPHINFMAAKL
An asterisk follows results filed as active; ! = repeats disagree.

SMILES	IDE exosite FP
Cn1cnc(S(=O)(=O)N2CCCCN3[C@H](CO)[C@H](c4ccc(-c5ccccc5F)cc4)[C@H]3C2)c1	-4.56*
O=C1CN(Cc2ccc(F)cc2)C[C@H]2[C@@H](c3ccc(-c4cccnc4)cc3)[C@H](CO)N12	0.496
CN(C)CC(=O)N[C@H]1C=C[C@@H](CC(=O)NCc2ccc(Cl)cc2)O[C@@H]1CO	3.3
C[C@H](O)C#Cc1ccc([C@H]2[C@H]3CN(CC4CC4)CCCCN3[C@H]2CO)cc1	0.925
O=C(Nc1cccc(F)c1)N1CC(=O)N2[C@H](CO)[C@H](c3ccc(-c4ccccc4F)cc3)[C@@H]2C1	4.08
Cc1cccc(S(=O)(=O)N2CCCCN3[C@@H](CO)[C@H](c4ccc(-c5ccncc5)cc4)[C@@H]3C2)c1	1.62
CCC(=O)N1CCCCN2[C@H](CO)[C@H](c3ccc(C#Cc4ccccc4)cc3)[C@@H]2C1	-8.85*
COc1cccc(C#Cc2ccc([C@@H]3[C@@H](CO)N(C(=O)C4CC4)[C@H]3C#N)cc2)c1	0.92
Cc1cccc(S(=O)(=O)N2C[C@@H]3N[C@H](C2)C3c2ccc(-c3ccccc3F)cc2)c1 (some centres not stated)	2.53
N#C[C@H]1[C@@H](c2ccc(C3=CCCCC3)cc2)[C@H](CO)N1C(=O)CN1CCOCC1	-1.54
COc1ccc(-c2ccc([C@@H]3[C@@H](CO)N4C(=O)CN(Cc5ccc(F)cc5)C[C@H]34)cc2)cc1	2.89
COc1ccc(-c2ccc([C@@H]3[C@@H](C#N)N(C(=O)C4CC4)[C@H]3CO)cc2)cc1	1.75
CN1C(=O)c2cc(NC(=O)c3cscn3)ccc2OC[C@@H]2O[C@@H](CC(=O)N3CCOCC3)CC[C@@H]21	-0.177
COc1ccc(-c2ccc([C@@H]3[C@H](CO)N4CCCCN(C(=O)c5ccc(F)cc5)C[C@@H]34)cc2)cc1	0.564
C[C@@H]1CN([C@H](C)CO)C(=O)c2cc(-c3ccncc3)cnc2O[C@@H]1CN(C)C(=O)CN1CCOCC1	-0.451
Fc1ccc(-c2ccc(C3[C@@H]4CN(Cc5cccc(F)c5)C[C@H]3N4)cc2)cc1 (some centres not stated)	3.66
CCS(=O)(=O)N1CCC2(CC1)CN[C@@H](CO)c1c2c2ccc(OC)cc2n1C	0.0577
O=C(CN1CCOCC1)N1CCCCN2[C@@H](CO)[C@@H](c3ccc(/C=C/c4ccccc4)cc3)[C@@H]2C1	-10.4*
CCC(=O)N1CCCCN2[C@@H](CO)[C@@H](c3ccc(C#Cc4ccccc4)cc3)[C@@H]2C1	-7.74*
CCC(=O)N1[C@@H](CO)[C@@H](c2ccccc2)[C@@H]1CN(CC)C(=O)c1ccc(F)cc1	0.965
CCS(=O)(=O)N1CCCCN2[C@H](CO)[C@@H](c3ccc(-c4ccccc4C)cc3)[C@H]2C1	-1.66
CC(C)(O)C#Cc1ccc([C@@H]2[C@@H](CO)N3CCCCN(C(=O)c4cccnc4)C[C@@H]23)cc1	3.42
O=C(c1ccncc1)N1CC(=O)N2[C@H](CO)[C@@H](c3ccc(-c4cccnc4)cc3)[C@@H]2C1	0.551
O=C(c1ccncc1)N1CC(=O)N2[C@H](CO)[C@@H](c3ccc(-c4ccccc4)cc3)[C@H]2C1	2.77
OC[C@@H]1[C@@H](c2ccc(-c3ccccc3F)cc2)[C@@H]2CN(Cc3ccncc3)CCCCN12	-1.46
SMILES	IDE exosite FP
COc1ccc([C@@H]2CC=CC[C@H](C)Oc3ccccc3C(=O)N(C)[C@@H](C(C)C)C(=O)N2)c(OC)c1 (mixture of isomers)	-0.388
Cc1cccc(-c2ccc([C@@H]3[C@H](CO)N4CCCCN(S(=O)(=O)c5ccccc5C)C[C@@H]34)cc2)c1	-10.8*
CCCN(C)C[C@@H]1OCCCC[C@@H](C)Oc2ccc(NC(=O)CCCN(C)C)cc2C(=O)N([C@H](C)CO)C[C@H]1C	-0.433
O=C(C1CC1)N1CC(=O)N2[C@H](CO)[C@@H](c3ccc(-c4cccnc4)cc3)[C@@H]2C1	-1.87
O=C(C[C@@H]1C=C[C@@H](NS(=O)(=O)c2ccc(F)cc2)[C@@H](CO)O1)N1CCc2ccccc2C1	0.274
CC(C)(C)[S@@](=O)N1Cc2cc(C(=O)N3CCOCC3)nc(-c3cccc(-c4ccccc4F)c3)c2[C@H]1CCO	1.63
OC[C@H]1[C@H](c2ccc(C#CC3CCCC3)cc2)[C@@H]2CN(CCC(F)(F)F)CCCCN12	4.27
C[C@@H]1CC(=O)NCC/C=C\C[C@@H](c2cccc(Cl)c2)NC1=O	0.37
O=C(CC1CC1)N1CC(=O)N2[C@H](CO)[C@@H](c3ccc(C#Cc4ccccc4)cc3)[C@@H]2C1	-7.65*
CO[C@@H]1CC[C@@H]2CCN(C)C(=O)[C@@H](C)N(C)C(=O)c3cccc(C#N)c3OC[C@@H]1O2	1.41
CO[C@@H]1CN(C)C(=O)c2ccc(NS(=O)(=O)CC(F)(F)F)cc2OC[C@@H](C)N(C(=O)NC(C)C)C[C@@H]1C	-0.672
O=C(C1CCOCC1)N1CC(=O)N2[C@H](C1)[C@H](c1ccc(C#Cc3cccc(F)c3)cc1)[C@@H]2CO	-8.44*
C[C@@H]1CCCCO[C@H](CN(C)S(=O)(=O)c2ccc(F)cc2)[C@@H](C)CN([C@H](C)CO)C(=O)c2cc(NC(=O)CCCCCC(=O)Nc3ccccc3N)ccc2O1	-0.105
COc1ccc(NC(=O)N2[C@@H]3CNC[C@H]2C3c2ccc(-c3ccccc3C)cc2)cc1 (some centres not stated)	-4.56*
COc1ccc(NC(=O)N2CCCCN3[C@@H](CO)[C@H](c4ccc(-c5ccccc5F)cc4)[C@@H]3C2)cc1	-0.767
Cc1cccc(-c2ccc([C@H]3[C@@H](CO)N4CCCCN(S(=O)(=O)c5ccccc5F)C[C@@H]34)cc2)c1	-0.0513
O=C(Nc1cccc(F)c1)N1CC(=O)N2[C@H](CO)[C@H](c3ccc(-c4cccc(F)c4)cc3)[C@H]2C1	0.29
N#Cc1ccc(-c2ccc([C@H]3[C@H]4CNCC(=O)N4[C@H]3CO)cc2)cc1	-0.649
O=S(=O)(Cc1ccccc1)N1CCCCN2[C@@H](CO)[C@@H](c3ccc(C#Cc4ccccc4)cc3)[C@@H]2C1	3.27
CCS(=O)(=O)N1CCCCN2[C@H](CO)[C@H](c3ccc(-c4ccccc4)cc3)[C@H]2C1	0.627
CCC(=O)N1CCCCN2[C@@H](CO)[C@H](c3ccc(C#Cc4ccccc4)cc3)[C@@H]2C1	-9.4*
N#C[C@@H]1[C@H](c2ccc(C3=CCCCC3)cc2)[C@@H](CO)N1S(=O)(=O)c1cccc(F)c1	1.36
CCC(=O)N(C)C[C@H]1[C@H](c2ccccc2)[C@@H](CO)N1C(=O)Cc1ccncc1	3.16
Cc1cccc(-c2ccc([C@@H]3[C@@H](CO)N4CCCCN(C(=O)c5cccnc5)C[C@@H]34)cc2)c1	-3.25*
O=C(CN1CCOCC1)N1CCCCN2[C@H](CO)[C@@H](c3ccc(C#Cc4ccccc4F)cc3)[C@@H]2C1	-2.88
O=C(C1CC1)N1CC(=O)N2[C@H](CO)[C@@H](c3ccc(C#CC4CCCC4)cc3)[C@H]2C1	2.11
C[C@@H]1CN([C@H](C)CO)C(=O)c2ccccc2-c2ccccc2CO[C@@H]1CN(C)C(=O)Nc1ccc(-c2ccccc2)cc1	-0.978
CC(C)NC(=O)N1CCCCN2[C@@H](CO)[C@@H](c3ccc(C#Cc4ccccc4F)cc3)[C@@H]2C1	-3.05*
C[C@H]1CN([C@@H](C)CO)C(=O)c2ccccc2-c2ccccc2CO[C@@H]1CN(C)C(=O)Nc1cccc(C(F)(F)F)c1	0.521
COCC#Cc1ccc([C@@H]2[C@H](CO)N3CCCCN(S(=O)(=O)c4ccccc4C)C[C@@H]23)cc1	-3.09*

Screening results from PubChem BioAssay.
